Reference: PubChem BioAssay (Tox21)
Inconclusive results are not listed. Calls of active or inactive are those of the source. Unless noted, calls come from the whole dose curve; as a rule, active = well fitted curve in the direction sought with a large enough effect in the repeat runs; inconclusive = weak or mixed curves; inactive = no such curve, though single readings can be large; an effect the other way counts as inactive or inconclusive.

Tests used:
[1] = target: Acetylcholinesterase (Homo sapiens) (UniProt P22303); test: Acetylcholinesterase (AChE) small molecule antagonists: fluorescence cell-based qHTS assay (AID 1347398; calls by dose curve; note: nearly all actives have a fitted effect of over 50% in size); conditions: Potency: AChE activity
Chain of Acetylcholinesterase (Homo sapiens) (P22303 whole entry, looked up): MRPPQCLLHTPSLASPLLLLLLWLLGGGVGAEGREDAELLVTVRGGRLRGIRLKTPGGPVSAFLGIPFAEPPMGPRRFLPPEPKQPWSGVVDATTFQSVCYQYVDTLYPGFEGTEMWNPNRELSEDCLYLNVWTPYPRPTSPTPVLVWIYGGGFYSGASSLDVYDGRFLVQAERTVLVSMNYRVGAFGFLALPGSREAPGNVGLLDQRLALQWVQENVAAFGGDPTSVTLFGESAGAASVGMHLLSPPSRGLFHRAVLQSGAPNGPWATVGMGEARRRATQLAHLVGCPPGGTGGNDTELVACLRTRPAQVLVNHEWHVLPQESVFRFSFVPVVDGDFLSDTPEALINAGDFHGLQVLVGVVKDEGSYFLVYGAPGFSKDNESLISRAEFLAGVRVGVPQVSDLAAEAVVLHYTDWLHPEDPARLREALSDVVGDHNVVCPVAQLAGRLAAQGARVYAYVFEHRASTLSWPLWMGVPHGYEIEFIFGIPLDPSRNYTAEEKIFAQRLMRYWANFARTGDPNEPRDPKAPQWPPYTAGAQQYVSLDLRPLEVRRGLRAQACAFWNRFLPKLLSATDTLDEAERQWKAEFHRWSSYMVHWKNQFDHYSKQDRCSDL
Method in brief: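 Cellular AChE inhibition: SH-SY5Y cells treated with test chemical for 30 min at 37 C, then acetylthiocholine hydrolysis followed over 40 min at room temperature via thiocholine-reactive Thiolite Green fluorescence (490/520 nm).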

[2] = target: Acetylcholinesterase (Homo sapiens) (UniProt P22303); test: Acetylcholinesterase (AChE) small molecule antagonists: enzyme-based qHTS assay with human liver microsomes (AID 1347399; calls by dose curve; note: nearly all actives have a fitted effect of over 60% in size); conditions: Potency: qHTS inhibition
Method in brief: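 Recombinant human AChE (50 mU/mL in the enzyme mix) and human liver microsomes (0.25 mg/mL final) were preincubated with compound and NADPH (0.25 mg/mL final) for 30 min at 37 C. Acetylthiocholine/DTNB was then added; thiocholine was read colorimetrically after 10 min at room temperature.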

[3] = target: Cytochrome P450 2D6 (Homo sapiens) (UniProt P10635); test: Cytochrome P450 Family 2 Subfamily D Member 6 (CYP2D6) small molecule antagonists: luciferase reporter qHTS assay (AID 1671196); note: nearly all actives have a fitted effect of over 50% in size; note: potency is the fitted concentration of half-maximal effect; for activity change, negative = inhibition: series mostly up to about 120 µM
Chain of Cytochrome P450 2D6 (Homo sapiens) (P10635 whole entry, looked up): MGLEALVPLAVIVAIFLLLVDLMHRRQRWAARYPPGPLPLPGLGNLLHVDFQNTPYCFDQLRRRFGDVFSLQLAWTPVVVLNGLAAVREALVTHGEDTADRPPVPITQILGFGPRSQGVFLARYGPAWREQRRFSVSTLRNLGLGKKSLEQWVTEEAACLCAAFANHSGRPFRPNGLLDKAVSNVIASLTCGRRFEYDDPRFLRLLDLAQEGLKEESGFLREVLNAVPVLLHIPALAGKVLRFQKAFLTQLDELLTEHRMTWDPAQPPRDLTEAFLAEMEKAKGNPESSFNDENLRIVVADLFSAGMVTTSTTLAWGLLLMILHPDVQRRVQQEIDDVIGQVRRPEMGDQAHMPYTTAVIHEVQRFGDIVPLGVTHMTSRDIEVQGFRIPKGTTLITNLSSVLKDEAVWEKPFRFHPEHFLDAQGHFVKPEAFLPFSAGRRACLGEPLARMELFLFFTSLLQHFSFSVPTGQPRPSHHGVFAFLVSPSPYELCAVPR
Method in brief: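 Test chemicals meet CYP2D6 plus proluciferin substrate (10 min, RT); NADPH regenerating solution then drives turnover for 1 h. Detection reagent halts the reaction; luminescence measured after 20 min.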

[4] = target: Cytochrome P450 2C19 (Homo sapiens) (UniProt P33261); test: Cytochrome P450 Family 2 Subfamily C Member 19 (CYP2C19) small molecule antagonists: luciferase reporter qHTS assay (AID 1671197); note: nearly all actives have a fitted effect of over 65% in size; note: potency is the fitted concentration of half-maximal effect; for activity change, negative = inhibition: series mostly up to about 120 µM
Chain of Cytochrome P450 2C19 (Homo sapiens) (P33261 whole entry, looked up): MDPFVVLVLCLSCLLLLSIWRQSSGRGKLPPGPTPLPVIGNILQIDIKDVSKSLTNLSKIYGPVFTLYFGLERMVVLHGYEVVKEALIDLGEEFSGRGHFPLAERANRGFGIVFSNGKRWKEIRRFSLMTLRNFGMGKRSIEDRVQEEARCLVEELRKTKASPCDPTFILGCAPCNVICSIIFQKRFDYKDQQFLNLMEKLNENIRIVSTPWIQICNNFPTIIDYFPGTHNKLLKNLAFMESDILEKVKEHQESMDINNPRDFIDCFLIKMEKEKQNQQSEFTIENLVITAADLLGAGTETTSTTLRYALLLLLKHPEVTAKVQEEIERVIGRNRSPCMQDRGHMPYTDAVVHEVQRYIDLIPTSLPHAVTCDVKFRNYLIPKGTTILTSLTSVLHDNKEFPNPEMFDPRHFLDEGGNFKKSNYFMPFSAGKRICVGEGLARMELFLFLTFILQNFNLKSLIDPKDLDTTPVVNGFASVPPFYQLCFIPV
Method in brief: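 P450-Glo CYP2C19 screening system; proluciferin substrate; DMSO compound stocks; 10 min RT preincubation; NADPH regeneration, 1 h at 37C; luciferin detection reagent, 20 min RT; luminescence as RLU.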

[5] = target: Cytochrome P450 2C9 (Homo sapiens) (UniProt P11712); test: Cytochrome P450 Family 2 Subfamily C Member 9 (CYP2C9) small molecule antagonists: luciferase reporter qHTS assay (AID 1671198); note: nearly all actives have a fitted effect of over 50% in size; note: potency is the fitted concentration of half-maximal effect; for activity change, negative = inhibition: series mostly up to about 120 µM
Chain of Cytochrome P450 2C9 (Homo sapiens) (P11712 whole entry, looked up): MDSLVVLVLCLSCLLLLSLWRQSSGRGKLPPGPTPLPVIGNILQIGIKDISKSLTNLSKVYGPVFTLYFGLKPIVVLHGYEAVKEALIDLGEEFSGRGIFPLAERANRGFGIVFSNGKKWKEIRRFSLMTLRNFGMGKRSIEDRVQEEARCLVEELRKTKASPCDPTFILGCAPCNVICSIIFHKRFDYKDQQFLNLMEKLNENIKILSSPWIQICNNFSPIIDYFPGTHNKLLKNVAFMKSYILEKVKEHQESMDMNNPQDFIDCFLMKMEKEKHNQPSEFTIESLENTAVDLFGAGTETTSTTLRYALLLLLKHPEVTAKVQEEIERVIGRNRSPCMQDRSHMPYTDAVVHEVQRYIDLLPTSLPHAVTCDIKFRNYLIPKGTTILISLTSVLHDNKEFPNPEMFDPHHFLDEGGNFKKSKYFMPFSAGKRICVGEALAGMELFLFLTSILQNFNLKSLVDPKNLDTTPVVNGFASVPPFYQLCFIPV
Method in brief: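 CYP2C9 activity was measured with a P450-Glo proluciferin substrate. Enzyme–substrate mix was held with compound for 10 min at room temperature, then NADPH regeneration solution was added for 1 h at 37C. Luciferin product was read as luminescence.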

[6] = target: Cytochrome P450 1A2 (Homo sapiens) (UniProt P05177); test: Cytochrome P450 Family 1 Subfamily A Member 2 (CYP1A2) small molecule antagonists: luciferase reporter qHTS assay (AID 1671199); note: nearly all actives have a fitted effect of over 50% in size; note: potency is the fitted concentration of half-maximal effect; for activity change, negative = inhibition: series mostly up to about 120 µM
Chain of Cytochrome P450 1A2 (Homo sapiens) (P05177 whole entry, looked up): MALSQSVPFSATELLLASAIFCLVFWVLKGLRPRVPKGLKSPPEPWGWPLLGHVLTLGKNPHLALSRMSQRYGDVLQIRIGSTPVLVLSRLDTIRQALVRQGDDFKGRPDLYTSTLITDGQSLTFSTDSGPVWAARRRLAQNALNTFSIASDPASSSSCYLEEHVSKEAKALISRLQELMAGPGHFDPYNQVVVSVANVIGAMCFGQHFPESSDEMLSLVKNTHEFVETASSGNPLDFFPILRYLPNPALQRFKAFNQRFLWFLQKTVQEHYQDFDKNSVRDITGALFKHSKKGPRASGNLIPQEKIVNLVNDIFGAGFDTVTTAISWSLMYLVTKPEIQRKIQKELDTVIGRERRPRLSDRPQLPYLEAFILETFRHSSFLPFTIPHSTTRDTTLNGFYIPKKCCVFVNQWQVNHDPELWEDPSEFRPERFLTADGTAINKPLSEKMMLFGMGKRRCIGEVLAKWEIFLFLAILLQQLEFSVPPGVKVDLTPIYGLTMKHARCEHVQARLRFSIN
Method in brief: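 Steps: enzyme-substrate mix dispensed; test compounds and furafylline control pinned in; 10 min room temperature; NADPH regeneration solution added, 1 h; reaction stopped with luciferin detection reagent; luminescence read after 20 min.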

[7] = target: Voltage-gated inwardly rectifying potassium channel KCNH2 (Homo sapiens) (UniProt Q12809); test: Human Ether-a-go-go-Related Gene (hERG) channel small molecule antagonists: fluorescence cell-based qHTS assay (AID 1671200); note: nearly all actives have a fitted effect of over 50% in size; note: potency is the fitted concentration of half-maximal effect;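 for activity change, negative = inhibition: hERG-expressing U2OS cells given a thallium stimulus after FluxOR II dye loading; series mostly up to about 77 µM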
Chain of Voltage-gated inwardly rectifying potassium channel KCNH2 (Homo sapiens) (Q12809 whole entry, looked up): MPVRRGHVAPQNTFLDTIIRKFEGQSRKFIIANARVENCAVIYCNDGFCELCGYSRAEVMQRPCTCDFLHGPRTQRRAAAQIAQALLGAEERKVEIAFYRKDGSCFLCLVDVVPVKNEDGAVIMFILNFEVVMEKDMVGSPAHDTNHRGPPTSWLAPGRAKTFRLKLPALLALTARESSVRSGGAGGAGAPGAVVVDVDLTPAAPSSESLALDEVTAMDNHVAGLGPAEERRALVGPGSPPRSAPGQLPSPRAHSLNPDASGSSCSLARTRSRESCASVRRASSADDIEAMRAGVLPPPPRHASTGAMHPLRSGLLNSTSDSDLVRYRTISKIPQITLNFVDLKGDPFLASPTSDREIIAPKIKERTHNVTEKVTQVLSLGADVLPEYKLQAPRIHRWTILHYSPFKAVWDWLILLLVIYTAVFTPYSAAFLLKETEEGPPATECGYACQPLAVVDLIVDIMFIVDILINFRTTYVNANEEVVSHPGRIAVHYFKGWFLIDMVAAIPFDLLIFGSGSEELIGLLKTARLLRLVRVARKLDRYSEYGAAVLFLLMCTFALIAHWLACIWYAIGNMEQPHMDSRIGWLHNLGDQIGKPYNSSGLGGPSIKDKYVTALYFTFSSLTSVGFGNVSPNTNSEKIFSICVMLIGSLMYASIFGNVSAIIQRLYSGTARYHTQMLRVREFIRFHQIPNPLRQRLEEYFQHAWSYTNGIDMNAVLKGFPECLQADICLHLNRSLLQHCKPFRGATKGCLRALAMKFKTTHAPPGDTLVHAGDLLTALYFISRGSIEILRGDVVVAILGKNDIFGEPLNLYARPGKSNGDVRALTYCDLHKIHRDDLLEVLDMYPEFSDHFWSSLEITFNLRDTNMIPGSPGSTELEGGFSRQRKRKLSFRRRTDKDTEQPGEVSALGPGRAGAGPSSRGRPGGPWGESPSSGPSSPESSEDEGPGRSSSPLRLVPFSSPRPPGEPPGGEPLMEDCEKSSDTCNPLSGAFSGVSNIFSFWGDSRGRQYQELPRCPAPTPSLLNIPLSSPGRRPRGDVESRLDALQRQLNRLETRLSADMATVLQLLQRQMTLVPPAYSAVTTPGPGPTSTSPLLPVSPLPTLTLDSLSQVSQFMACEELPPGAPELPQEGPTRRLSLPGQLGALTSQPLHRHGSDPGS
Method in brief: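 Thallium served as the potassium surrogate; its influx into dye-loaded U2OS cells carrying the channel was measured by fluorescence over 2 min.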

[8] = target: Cytochrome P450 3A4 (Homo sapiens) (UniProt P08684); test: Cytochrome P450 Family 3 Subfamily A Member 4 (CYP3A4) small molecule antagonists: luciferase reporter qHTS assay (AID 1671201); note: nearly all actives have a fitted effect of over 50% in size; note: potency is the fitted concentration of half-maximal effect; for activity change, negative = inhibition: series mostly up to about 120 µM
Chain of Cytochrome P450 3A4 (Homo sapiens) (P08684 whole entry, looked up): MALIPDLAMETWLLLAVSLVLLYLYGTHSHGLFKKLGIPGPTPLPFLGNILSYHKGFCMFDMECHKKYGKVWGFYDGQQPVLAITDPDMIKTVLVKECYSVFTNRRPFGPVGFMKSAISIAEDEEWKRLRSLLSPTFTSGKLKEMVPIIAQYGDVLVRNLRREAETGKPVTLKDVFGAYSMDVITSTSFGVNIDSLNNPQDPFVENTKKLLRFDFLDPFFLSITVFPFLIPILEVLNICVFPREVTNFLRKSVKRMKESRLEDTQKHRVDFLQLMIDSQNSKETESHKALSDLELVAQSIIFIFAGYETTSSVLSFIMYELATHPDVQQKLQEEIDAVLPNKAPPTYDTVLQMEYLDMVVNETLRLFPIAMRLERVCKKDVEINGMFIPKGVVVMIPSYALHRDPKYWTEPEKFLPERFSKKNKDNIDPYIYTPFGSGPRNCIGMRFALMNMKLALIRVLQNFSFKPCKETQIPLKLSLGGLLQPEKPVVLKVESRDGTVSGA
Method in brief: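 Relative luminescence units after 20 min with luciferin detection reagent served as read-out. Beforehand, CYP3A4 turned over a proluciferin substrate for 1 h at room temperature with NADPH regeneration, following 10 min compound preincubation.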
% is set by controls: 0 for no effect and ±100 for the full control effect.

Cc1ccc(CCl)cc1
inactive: Potency [1] | Potency [2] | Potency [3] | Potency [4] | Potency [5] | Potency [6] | Potency [7] | Potency [8]

c1ccc2c(c1)OCC(C1=NCCN1)O2 (stereo unspecified)
active: Potency [3] 13.8 µM
inactive: Potency [1] | Potency [2] | Potency [4] | Potency [5] | Potency [6] | Potency [7] | Potency [8]

BrCBr
inactive: Potency [1] | Potency [2] | Potency [3] | Potency [4] | Potency [5] | Potency [6] | Potency [7] | Potency [8]

CC(C)CC(C)N (stereo unspecified)
inactive: Potency [1] | Potency [2] | Potency [3] | Potency [4] | Potency [5] | Potency [6] | Potency [7] | Potency [8]

COc1cc(C=O)cc2c1[C@H](COC(N)=O)[C@]1(OC(C)=O)ON2C[C@H]2[C@@H]1N2C(C)=O
inactive: Potency [1] | Potency [2] | Potency [3] | Potency [4] | Potency [5] | Potency [6] | Potency [7] | Potency [8]

CC(C)CCCCCOC(=O)c1ccccc1C(=O)OCCCCCC(C)C
inactive: Potency [1] | Potency [2] | Potency [7]
active: Potency [3] 27.9 µM | Potency [4] 39.5 µM | Potency [5] 12.5 µM | Potency [6] 35.2 µM | Potency [8] 2.79 µM

O=C/C(Cl)=C(/Cl)C(=O)O
inactive: Potency [1] | Potency [2] | Potency [3] | Potency [4] | Potency [5] | Potency [6] | Potency [7] | Potency [8]

COc1ccc(/C(=C/C(=O)N2CCOCC2)c2ccc(Cl)cc2)cc1OC
active: Potency [4] 56.4 µM | Potency [5] 31.7 µM | Potency [7] 12.3 µM | Potency [8] 3.17 µM
inactive: Potency [1] | Potency [2] | Potency [3] | Potency [6]

Fc1ccc(Oc2ccnc3cc(Cl)cc(Cl)c23)cc1
inactive: Potency [1] | Potency [2]
active: Potency [3] 35.6 µM | Potency [4] 20 µM | Potency [5] 31.7 µM | Potency [6] 0.71 µM | Potency [7] 24.5 µM | Potency [8] 63.3 µM

CN(C)C1CSSSC1
active: Potency [3] 39.9 µM | Potency [4] 35.6 µM | Potency [5] 28.3 µM | Potency [6] 63.3 µM
inactive: Potency [1] | Potency [2] | Potency [7] | Potency [8]

ClC1=C(Cl)[C@]2(Cl)[C@@H]3[C@@H](Cl)[C@H](Cl)C[C@@H]3[C@@]1(Cl)C2(Cl)Cl
inactive: Potency [1] | Potency [2] | Potency [3] | Potency [4] | Potency [5] | Potency [6] | Potency [7] | Potency [8]

Brc1c(Br)c(Br)c(Oc2c(Br)c(Br)c(Br)c(Br)c2Br)c(Br)c1Br
inactive: activity change, negative = inhibition [1] 6.2% [at 23.8 µM] | activity change, negative = inhibition [2] -0.487% [at 23.6 µM] | activity change, negative = inhibition [3] 0.431% [at 23.6 µM] | activity change, negative = inhibition [4] 12.5% [at 23.6 µM] | activity change, negative = inhibition [5] -7.81% [at 23.6 µM] | activity change, negative = inhibition [6] -11% [at 23.6 µM] | activity change, negative = inhibition [7] -0.0422% [at 15.8 µM] | activity change, negative = inhibition [8] 2.2% [at 23.6 µM]

CCc1nn(C)c(C(=O)NCc2ccc(C(C)(C)C)cc2)c1Cl
inactive: Potency [1] | Potency [2] | Potency [8]
active: Potency [3] 63.3 µM | Potency [4] 6.33 µM | Potency [5] 17.8 µM | Potency [6] 22.4 µM | Potency [7] 21.9 µM

Oc1c(Br)c(Br)c(Br)c(Br)c1Br
active: Potency [5] 35.8 µM | Potency [6] 56.8 µM
inactive: Potency [1] | Potency [2] | Potency [3] | Potency [4] | Potency [7] | Potency [8]

N#Cc1ccccc1Cl
inactive: Potency [1] | Potency [2] | Potency [3] | Potency [4] | Potency [5] | Potency [6] | Potency [7] | Potency [8]

N#Cc1ccccc1N
active: Potency [3] 25.2 µM
inactive: Potency [1] | Potency [2] | Potency [4] | Potency [5] | Potency [6] | Potency [7] | Potency [8]

CC(=[OH+])/C=C(/C)[O-].CC(=[OH+])/C=C(\C)[O-].CC(=[OH+])/C=C(\C)[O-].[Al]
inactive: Potency [1] | Potency [2] | Potency [3] | Potency [4] | Potency [5] | Potency [6] | Potency [7] | Potency [8]

O=[N+]([O-])c1ccc(Oc2ccc(C(F)(F)F)cc2[N+](=O)[O-])cc1
active: Potency [3] 22.4 µM | Potency [4] 0.894 µM | Potency [5] 25.2 µM | Potency [6] 31.7 µM | Potency [7] 6.16 µM
inactive: Potency [1] | Potency [2] | Potency [8]

CCCOCC(=Nc1ccc(Cl)cc1C(F)(F)F)n1ccnc1
inactive: Potency [1] | Potency [2]
active: Potency [3] 35.6 µM | Potency [4] 0.71 µM | Potency [5] 5.03 µM | Potency [6] 8.94 µM | Potency [7] 48.9 µM | Potency [8] 0.283 µM

COP(=O)(CCC(=O)NCO)OC
inactive: Potency [1] | Potency [2] | Potency [3] | Potency [4] | Potency [5] | Potency [6] | Potency [7] | Potency [8]

Cc1cc(Cl)ccc1O[C@H](C)C(=O)O
inactive: Potency [1] | Potency [2] | Potency [3] | Potency [4] | Potency [5] | Potency [6] | Potency [7] | Potency [8]

CC(C)C(=O)Cl
inactive: Potency [1] | Potency [2] | Potency [3] | Potency [4] | Potency [5] | Potency [6] | Potency [7] | Potency [8]
